About 3,100 (0.84%) of roughly 370,000 compounds were called active.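 The calls were made as follows: active = inhibition above the mean of compounds lying between control limits plus 3 SD, set per campaign (cut at about 8.5% in these data); inactive = the rest.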 The entries come from a sample that favours actives as a whole.

For the experiment, the target named is Disintegrin and metalloproteinase domain-containing protein 17 (Homo sapiens) (UniProt P78536). Nature of the experiment: inhibition of ADAM17 peptide cleavage – biochemical, QFRET, primary screen (AID 720648).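 Also: 0% = DMSO-only wells as the low control.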 As to conditions: recombinant ADAM17, EDANS/DABCYL FRET peptide cleavage; at 6.95 µM; stronger effect = higher value.
Sequence of Disintegrin and metalloproteinase domain-containing protein 17 (Homo sapiens) (P78536 215-824 limits assumed): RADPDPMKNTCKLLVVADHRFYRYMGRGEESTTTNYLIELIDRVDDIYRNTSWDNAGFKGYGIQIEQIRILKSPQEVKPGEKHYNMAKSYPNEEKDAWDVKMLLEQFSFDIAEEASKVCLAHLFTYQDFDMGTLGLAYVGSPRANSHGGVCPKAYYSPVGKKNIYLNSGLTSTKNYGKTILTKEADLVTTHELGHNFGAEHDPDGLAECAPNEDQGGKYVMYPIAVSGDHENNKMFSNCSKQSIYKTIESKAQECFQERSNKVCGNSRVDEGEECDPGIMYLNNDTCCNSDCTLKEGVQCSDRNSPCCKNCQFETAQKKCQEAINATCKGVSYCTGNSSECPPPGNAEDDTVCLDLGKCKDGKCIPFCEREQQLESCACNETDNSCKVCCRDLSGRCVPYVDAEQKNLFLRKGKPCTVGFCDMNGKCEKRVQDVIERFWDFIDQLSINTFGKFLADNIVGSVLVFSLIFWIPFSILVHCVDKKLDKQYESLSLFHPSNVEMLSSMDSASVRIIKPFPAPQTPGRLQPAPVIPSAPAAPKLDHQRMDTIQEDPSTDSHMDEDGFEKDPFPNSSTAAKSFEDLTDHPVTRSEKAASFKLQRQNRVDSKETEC
As a reminder, the inhibition is the relative decrease from the control value, in per cent. In the case of `CC(C)Oc1ccc(C2NC(=O)NC2=O)cc1` (stereo unspecified), the inhibition is -3.2% (inactive).

Consider `O=C(CSc1nc2ccccc2o1)N/N=C/c1ccccc1C(=O)O`, for which the inhibition is -4.58% (inactive). As for `O=C1CSC(c2ccc(Cl)cc2)N1` (stereo unspecified), the figure is -1% (inactive); as for `Cc1ccc(C(=O)NCC(=O)O)s1`, 3.71% (inactive). For the compound `CC(C)C(=O)Nc1cccc(NC(=S)NC(=O)C(c2ccccc2)c2ccccc2)c1`, the inhibition was 9.39% (active).

On to `COc1ccc(C(=O)C2CCCN(C(=O)c3cnsn3)C2)c(C)c1` (stereo unspecified), for which the inhibition is -4.24% (inactive). In the case of `COc1ccc(Cn2cc(COC(=O)N(C)Cc3ccccc3)nn2)cc1`, the inhibition was -3.38% (inactive). With `Cn1c(=O)c2c(nc(N/N=C/c3cccs3)n2Cc2ccc(Br)cc2)n(C)c1=O`, the inhibition is 9.47% (active). The same measure for `COc1cc(NC(=O)C2CCCN(S(=O)(=O)c3ccc(C(C)(C)C)cc3)C2)cc(OC)c1` (stereo unspecified): 3.29% (inactive); for `O=C(C1=C[C@H](c2ccc(C(F)(F)F)cc2)C[C@H](OCc2ccc(CO)cc2)O1)N1CCN(Cc2ccccc2)CC1`: 5.72% (inactive); for `COC(=O)[C@]12C[C@H](CC(=O)NCc3ccccc3)C(=O)N(CCc3ccc(OC)c(OC)c3)C1=C[C@H](C(C)(C)C)O[C@@H]2C`: 7.1% (inactive).

For `CC(C)(C)c1ccc(C(=O)Nc2cc(Cl)c(Br)cc2C(=O)O)cc1`, the inhibition is 8.45% (inactive). Consider `COC(=O)[C@]12C[C@H](CC(=O)NCCc3ccccc3OC)C(=O)N(Cc3ccco3)C1=C[C@H](C(C)C)O[C@@H]2C1CC1`, for which the inhibition was -2.62% (inactive). On to `CCN=C1SC(CC(=O)Nc2ccc(C)cc2)C(=O)N1CC` (stereo unspecified), for which the inhibition is -7.43% (inactive). As for `COc1ccc(N2CCN(CCNS(=O)(=O)c3ccc(C(C)(C)C)cc3)CC2)cc1`, the inhibition is 1.38% (inactive). Turning to `O=C(c1ccncc1)N1CC[C@H]2[C@H](CCCN2Cc2ccc(F)cc2)C1`, the inhibition is 1.14% (inactive). Regarding `O=C(Cc1ncc(C(F)(F)F)cc1Cl)Nc1cccc(Br)c1`, the inhibition was 10.2% (active). Turning to `Cc1nnc(SCC(=O)Nn2cnnc2)s1`, the inhibition is 8.83% (active). Consider `O=C(CCS(=O)(=O)c1ccccc1)Nc1ccc(Cl)c(Cl)c1`, for which the inhibition is 5.76% (inactive).

Consider `O=C(CNS(=O)(=O)c1ccccc1F)N1CCN(c2ccccn2)CC1`, for which the inhibition was -2.81% (inactive). For the compound `c1csc(-c2nnc(SCc3nc4ccccc4[nH]3)o2)c1`, the inhibition is -10.2% (inactive). The same measure for `COc1cccc(CNc2ncc(-c3ccccc3)n2C)c1`: 5.33% (inactive); for `COc1ccc(CN2C/C(=C/c3ccccc3)N3C(=O)C[C@@H](c4ccccc4)N=C23)c(OC)c1`: 4.01% (inactive). In the case of `CC1=CC(C)(C)NC(=S)N1c1ccccc1`, the inhibition was -5.69% (inactive). Regarding `Cc1cc(Nc2ccccc2)n(C(=O)c2ccc(N)cc2)n1`, the inhibition was 8.62% (active).

Regarding `CC(=O)C1(C(=O)Nc2nccs2)CC(c2ccccc2C(F)(F)F)=NO1` (stereo unspecified), the inhibition is -1.77% (inactive). Regarding `COc1ccc(C2(c3ccc(OC)cc3)NC(=O)N(CC(=O)Nc3cc(C)on3)C2=O)cc1`, the inhibition is 2.54% (inactive). `CCOc1ccccc1NC(=O)NC1CCCCCCC1`: the inhibition is 2.55% (inactive). The same measure for `CCOC(=O)[C@@]12CN(C(=O)OC(C)(C)C)CC=C1N(Cc1ccc(OC)cc1)C(=O)[C@H]2CC(=O)NCc1ccc(OC)c(OC)c1`: 1.15% (inactive); for `O=C(CSc1nc2ccc(Nc3nc(N4CCOCC4)nc(N4CCOCC4)n3)cc2s1)NCc1ccco1`: -1.45% (inactive). For the compound `Cc1cc(C)cc(OCC(=O)O/N=C(\N)Cc2ccc([N+](=O)[O-])cc2)c1`, the inhibition is 3.53% (inactive). Regarding `O=C(CSc1nnc(COc2ccccc2)n1-c1ccc(Cl)cc1)Nc1ccc2c(c1)OCO2`, the inhibition was 1.36% (inactive).

On to `CCC[C@H]1C(=O)CC[C@@]23CCCN2C(=O)CCC[C@@H]13`, for which the inhibition was -0.61% (inactive). Take `N#CCCN(C(=O)COC(=O)C1CCN(c2ccc(C(F)(F)F)cn2)CC1)c1ccc(F)cc1`: the inhibition is -2.71% (inactive). As to `Cc1cc(C)cc(NS(=O)(=O)c2ccc(Oc3ncc(C(F)(F)F)cc3Cl)cc2)c1`, the inhibition was 10.8% (active). Consider `O=c1c2ccccc2ccc2ccc(P(=O)(O)O)cc12`, for which the inhibition is -16.1% (inactive).

Take `COc1ccc(-c2cc(C3CCN(c4ncccc4[N+](=O)[O-])CC3)[nH]n2)cc1`: the inhibition was 9.29% (active). With `C#CCNC(=O)C[C@H]1C[C@@]2(C(=O)OC)C(=C[C@H](C(C)C)O[C@@H]2C2CC2)N(Cc2ccco2)C1=O`, the inhibition is -2.14% (inactive). As for `COc1ccc(C(C(=O)NC2CCCCC2)N(C(=O)CCl)c2ccccc2Cl)cc1` (stereo unspecified), the inhibition was -0.76% (inactive). Take `COC(=O)C1CN(CCc2ccccc2)CCS(=O)(=O)N1Cc1ccc(F)cc1` (stereo unspecified): the inhibition is -9.15% (inactive). With `O=C(C1CCCN1S(=O)(=O)c1ccccc1)N1CCc2ccccc2C1` (stereo unspecified), the inhibition was 1.33% (inactive).

With `N#C/C(=C\c1cccnc1)C(=O)Nc1ccc(SC(F)F)cc1`, the inhibition was 2.16% (inactive). The same measure for `O=C(c1ccccc1)c1ccc(-c2ccccc2C(=O)NC2CCCCN(Cc3ccc(Cl)cc3)C2=O)cc1` (stereo unspecified): -0.61% (inactive).

Turning to `CN(C)S(=O)(=O)c1cccc(C(=O)N/N=C\c2ccco2)c1`, the inhibition was 1.33% (inactive). For `COc1ccc(NC(=O)COC(=O)CNC(=O)C2CCCCC2)cc1`, the inhibition is -0.83% (inactive).

Take `CC(C)(C)OC(=O)CNC(=O)c1[nH]cnc1C(=O)N[C@@H](Cc1ccccc1)C(=O)OCc1ccccc1`: the inhibition is 11.2% (active). The same measure for `O=C(CSc1nc2[nH]c(=O)[nH]c(=O)c2s1)Nc1cccc(F)c1`: -3.92% (inactive). In the case of `O=C(CC(=O)N/N=C\c1cccc(Cl)c1Cl)NCc1ccccc1`, the inhibition is -1.85% (inactive). For `COc1ccc(N2CCN(CCNS(=O)(=O)c3ccc(Cl)s3)CC2)cc1`, the inhibition was -0.88% (inactive).

In the case of `Cc1cc(-c2ccc(C)c(S(=O)(=O)NCCCN(Cc3ccccc3)C(C)C)c2)on1`, the inhibition is -3.83% (inactive). With `COc1ccccc1C(=O)NCC(=O)NCCSc1ccc(Br)cc1`, the inhibition was 2.38% (inactive).

Consider `C#CCN(C[C@H]1[C@H](OC(=O)NC2CCCC2)[C@H](OC(=O)NC2CCCC2)C[C@H]2C(=O)N(c3ccccc3)C(=O)[C@@H]12)S(=O)(=O)c1ccc(C)cc1`, for which the inhibition is 9.64% (active). On to `FC(F)(F)c1cccc(NC(=S)OC2CCC23CCC(c2ccccc2)CC3)c1` (stereo unspecified), for which the inhibition was 4.59% (inactive). Take `CCS(=O)(=O)Nc1ccc(C2=NN(S(=O)(=O)c3ccc(F)cc3)C(c3ccco3)C2)cc1` (stereo unspecified): the inhibition was 3.46% (inactive). As for `Cc1ccc(C2CC(c3cccc(NS(C)(=O)=O)c3)=NN2S(C)(=O)=O)cc1` (stereo unspecified), the inhibition was -2.2% (inactive). As for `O=C(CSc1nnc(C2CC2)n1Cc1ccccc1)Nc1cccnc1Cl`, the inhibition is -2.91% (inactive).

For the compound `CCCCCC(=O)N1C[C@H](O)[C@@H](n2cc(COC(=O)c3ccccc3)nn2)C[C@@H]1c1ccc(C)cc1`, the inhibition is 8.64% (active).

As for `COc1ccc(CSc2nnc(-c3cccc(C)c3)n2C)cc1`, the inhibition is -0.21% (inactive).

On to `CN(C(=O)c1cccc(NC(=O)Cc2ccc([N+](=O)[O-])cc2)c1)C1CCC1`, for which the inhibition is 3.46% (inactive). Regarding `Cc1ccccc1CS(=O)(=O)Cc1ccc(C(=O)Nc2ccc(Cl)cc2)o1`, the inhibition is -7.43% (inactive).

`O=C(Nc1ccc(C(=O)NCc2ccccc2Cl)cc1)C1=CSCCO1`: the inhibition is 10.3% (active).

Regarding `C[C@H](C(=O)N(C)c1ccccc1)[C@@H](O)c1ccc2ccccc2c1`, the inhibition is -5.59% (inactive). Take `COC(=O)C1CN(Cc2cn(Cc3ccc(F)cc3)nn2)CCS(=O)(=O)N1Cc1ccc(Cl)cc1` (stereo unspecified): the inhibition was 1.41% (inactive).

Regarding `NS(=O)(=O)c1ccc(NC(=O)COC(=O)C2(c3ccc(F)cc3)CCCC2)cc1`, the inhibition was 10.8% (active). Take `N#Cc1ccccc1OC[C@@H](O)CN1CCC(C(O)(c2ccccc2)c2ccccc2)CC1`: the inhibition was -1.12% (inactive). For `O=C(c1cccc(C(F)(F)F)c1)N1CC[C@H]2[C@H](CCCN2Cc2cc(F)cc(F)c2)C1`, the inhibition is -0.58% (inactive).

In the case of `CC(CCN1CCC(C(O)(c2ccccc2)c2ccccc2)CC1)Oc1ccc(Cl)cc1` (stereo unspecified), the inhibition was 4.85% (inactive).

With `COc1cccc(/C=C2\CC3(OC(C)=O)CCCN2C3)c1` (stereo unspecified), the inhibition is 3.86% (inactive). Consider `CSc1ccc(CNC(=O)c2ccc(NC(=O)C3=CSCCO3)cc2)cc1`, for which the inhibition is 0.22% (inactive). In the case of `CC(C)(C)OC(=O)N1CCC(NC(=O)c2[nH]cnc2C(=O)N[C@@H](Cc2ccccc2)C(=O)OCc2ccccc2)CC1`, the inhibition is 14.3% (active).

For `O=C(COC(=O)CCCSc1nc2ccccc2[nH]1)Nc1ccc(Oc2ccccc2)cc1`, the inhibition was 10.8% (active). Take `C[C@]12c3[nH]c4ccc(Cl)cc4c3CCN1C(=O)[C@@H](CC(=O)NCCCn1ccnc1)C[C@@H]2C(=O)N1CCOCC1`: the inhibition is 4.49% (inactive). For `Cc1ccc(C)c(-n2c(SCC(=O)O)nc3sc4c(c3c2=O)CCCC4)c1`, the inhibition was 0.43% (inactive). Turning to `COc1ccc(-n2c(SCC(=O)NC3CCCC3)nnc2-c2ccncc2)cc1`, the inhibition was -3.54% (inactive). As for `COc1ccc(-n2c(COc3ccccc3)nnc2SCC(=O)Nc2ccc3c(c2)OCO3)cc1`, the figure is 4.09% (inactive); as for `Cc1cccc([C@@H]2[C@@H]3C(=O)N(Cc4ccccc4)C(=O)[C@@H]3[C@]3(Cc4ccc(Cl)cc4)C(=O)N(c4cccc(Cl)c4)C(=O)N23)c1`, 1.28% (inactive); as for `O=C(COC(=O)c1ccccc1)Nc1ccccc1Sc1ccccc1`, 9.99% (active). As to `C=CCN1C(=O)[C@H](CC(=O)NCCCN2CCCC2=O)[C@@]2(C(=O)OCC)CCCC=C12`, the inhibition was -6.27% (inactive). Turning to `COc1ccc(CN2C(=O)N3Cc4cc(OC)ccc4C3CS2(=O)=O)cc1` (stereo unspecified), the inhibition was -0.79% (inactive). As for `COc1ccccc1C(=O)NCC(=O)OCC(=O)NNC(=O)c1ccc(Br)cc1`, the figure is 13% (active); as for `O=C(CSc1nnc(-c2cccc(Cl)c2)n1Cc1ccco1)Nc1ccc(OCc2ccccc2)cc1`, 4% (inactive). `Cc1ccc(-n2c(SCC(=O)Nc3ccc(S(=O)(=O)Nc4nccs4)cc3)nnc2-c2ccccn2)cc1`: the inhibition is 2.5% (inactive). As for `CS(=O)(=O)Nc1cccc(C2=NN(S(=O)(=O)c3ccccc3)C(c3cccs3)C2)c1` (stereo unspecified), the figure is 8.71% (active); as for `Nn1c(SCC(=O)Nc2cccc3ccccc23)nnc1-c1cc(-c2ccc(F)cc2)n[nH]1`, -1.2% (inactive). As to `CN(C)S(=O)(=O)c1cccc(NC(=O)COC(=O)/C=C/c2cccs2)c1`, the inhibition is -0.31% (inactive).

Consider `CN(CC(=O)Nc1ccc(S(=O)(=O)N2CCCC2)cc1)Cc1ccc(Cl)c(Cl)c1`, for which the inhibition is 4.22% (inactive).

These data come from PubChem BioAssay AID720648 (The Scripps Research Institute Molecular Screening Center, 2013).
